PubChem BioAssay

Tested on: Fibrinogen (Alexa647-labelled)
Test: Alexa647-fibrinogen binding to printed small molecules – biochemical, small-molecule microarray, 635/667 nm fluorescence, artefact control for SMM control-protein annotation, profiling panel (AID 1131);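 note: z-score merges 667 nm fluorescence with per-spot signal-to-noise over triplicate slides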
Conditions: fibrinogen-A647 binding fluorescence, higher = more signal

| SMILES | composite z-score |
| --- | --- |
| C=C(COC)/C(=C/C[C@H](OC(C)=O)c1ccc(CO)o1)c1cc(C(=O)OC)ccc1OC | 0.255 |
| O=C(NCCN1CCOCC1)C1N=C(c2ccc(OCCCO)cc2)N(c2ccccc2)O1 (stereo not given) | 0.545 |
| COCCOC(=O)N1C(=O)[C@@]2(c3cc(C#CCCO)ccc31)[C@H](C(=O)N1CCCCCCC1)[C@H]1C(=O)O[C@H](c3ccccc3)[C@H](c3ccccc3)N1[C@@H]2c1ccc(OCCO)cc1 | 0.769 |
| COc1cc(Br)cc(C(O)C2C=CC3C(=O)N(C)C(=O)C3N2N2CCCCC2)c1OC (stereo not given) | -0.83 |
| C=C(C)[C@@H]1CC=C(C(O)C2C=CC3C(=O)N(C)C(=O)C3N2Nc2ccccc2)CC1 (stereo not given in full) | 0.262 |
| O=C(N1CCCCC1)[C@]1(Cc2ccccc2)N=C(c2ccc(OCCCO)cc2)O[C@@H]1c1ccccc1 | 0.632 |
| CC(C)c1ccc(NN2C(C(O)c3ccc(B(O)O)cc3)C=CC3C(=O)N(c4ccccc4)C(=O)C32)cc1 (stereo not given) | 0.952 |
| C=CCNC(=O)[C@@H]1[C@H]2C(=O)O[C@H](c3ccccc3)[C@H](c3ccccc3)N2[C@H](c2ccccc2OCCO)[C@@]12C(=O)N(C(=O)OCCOC)c1ccccc12 | 0.979 |
| CC(C)C(O)C1C=CC2C(=O)N(c3ccccc3)C(=O)C2N1Nc1ccc([N+](=O)[O-])cc1 (stereo not given) | 0.954 |
| COC(=O)[C@@]1(Cc2ccc(OC)cc2)[C@@H]2C(=CC(=O)[C@H]2CC(=O)C(=O)N2CCCC2)CN1C(=O)c1ccccc1 | 0.802 |
| COC(=O)[C@@]1(Cc2ccc(OC)cc2)[C@H]2c3cc(C(=O)N(C)C)n(Cc4ccc(S(C)(=O)=O)cc4)c3C[C@H]2CN1C(=O)c1ccccc1 | 0.849 |
| COCCOC(=O)N1C(=O)[C@@]2(c3cc(C#CC4(O)CCCCCC4)ccc31)[C@H](c1ccc(OCCO)cc1)N1[C@H](c3ccccc3)[C@H](c3ccccc3)OC(=O)[C@H]1[C@@H]2C(=O)N1CCN(c2ncccn2)CC1 | 0.956 |
| COc1ccc(C#Cc2ccc3c(c2)[C@]2(C(=O)N3)[C@H](C(=O)Nc3nc4ccccc4s3)[C@H]3C(=O)O[C@H](c4ccccc4)[C@H](c4ccccc4)N3[C@@H]2c2ccc(O)cc2)cc1 | 0.997 |
| OCCCC1=CC(c2cccs2)N(Cc2cc3c(cc2Br)OCO3)CC1 (stereo not given) | 0.772 |
| CCN(CC)c1ccc(N2CC=CC34O[C@@H]5C=CCCOC(=O)C5[C@H]3C(=O)N(CCCCCCO)[C@@H]4C2=O)cc1 (stereo not given in full) | -1.15 |
| CCCCCN1CC=CC23O[C@@H]4/C=C\CCC(C)OC(=O)C4[C@H]2C(=O)N(C(C)CO)[C@@H]3C1=O (stereo not given in full) | -0.925 |
| CC(C)OC(=O)C=C1C[C@@H](c2ccccn2)O[C@@H](c2ccccn2)O1 | 0.0108 |
| C=CCOC(=O)[C@H]1[C@@H]2C(=O)O[C@@H](c3ccccc3)[C@@H](c3ccccc3)N2[C@@H](c2ccc(OCCOC(=O)[C@@H]3C[C@@H]4C(=O)N[C@@H](CCCCNC(C)=O)C(=O)N4[C@@H]3c3ccc(O)cc3)cc2)[C@]12C(=O)Nc1ccccc12 | 0.76 |

| SMILES | composite z-score |
| --- | --- |
| Cc1nc2cc(Br)ccc2c(=O)o1 | 0.0814 |
| C=CCOC(=O)[C@H]1[C@@H]2C(=O)O[C@@H](c3ccccc3)[C@@H](c3ccccc3)N2[C@@H](c2ccc(OCCOC(=O)[C@H]3C[C@H]4C(=O)N[C@@H](CCCCNC(C)=O)C(=O)N4[C@H]3c3ccc(O)cc3)cc2)[C@]12C(=O)Nc1ccc(I)cc12 | 0.332 |
| C=C[C@@H](COC(=O)OC(C)(C)C)N(Cc1ccc(OC)cc1)S(=O)(=O)c1ccc(Br)cc1 | 0.731 |
| COc1ccc([Si](C)(C)[C@H]2[C@H](CCO)O[C@@]3(C(=O)N(Cc4ccc(N(C=O)c5ccccc5)cc4)c4ccccc43)[C@@H]2C)cc1 | -0.568 |
| COCCOC(=O)N1C(=O)[C@@]2(c3cc(C#Cc4ccc(OC)cc4)ccc31)[C@H](c1ccc(OCCO)cc1)N1[C@H](c3ccccc3)[C@H](c3ccccc3)OC(=O)[C@H]1[C@@H]2C(=O)N1CCN(c2ncccn2)CC1 | -0.51 |
| COc1ccc(C#Cc2ccc3c(c2)[C@]2(C(=O)N3)[C@H](c3ccccc3OCCO)N3[C@H](c4ccccc4)[C@H](c4ccccc4)OC(=O)[C@H]3[C@@H]2C(=O)Nc2nc3ccccc3s2)cc1 | 0.767 |
| CCCC[C@@H]1C[C@H]1[C@@H](NC(=O)C(C)(C)C)c1ccc(C(F)(F)F)cc1 | -0.27 |
| COC(=O)C(CC#Cc1ccc2c(c1)[C@]1(C(=O)N2)[C@H](c2ccc(OCCO)cc2)N2[C@H](c3ccccc3)[C@H](c3ccccc3)OC(=O)[C@H]2[C@@H]1C(=O)Nc1nc2ccccc2s1)C(=O)OC | 0.998 |
| COc1ccc(CCNC(=O)[C@@]2(Sc3ccc(C)cc3)CC(=O)N(C(C)C)[C@@H]2c2ccc(CO)cc2I)cc1 | 0.144 |
| COC(=O)[C@@]1(Cc2ccc(F)cc2)[C@H]2c3cc(C(=O)N4CCCC4)n(Cc4ccc(S(C)(=O)=O)cc4)c3C[C@H]2CN1C(=O)c1ccccc1 | 0.773 |
| O=C1c2ccccc2[C@](Cc2ccccc2I)(C(=O)NCCN2CCOCC2)[C@H](c2ccc(CO)cc2)N1C1CCCCC1 | 0.927 |
| COC(=O)[C@@]1(CCS(=O)(=O)c2ccccc2)N=C(c2ccc(OCCCO)cc2)O[C@H]1c1ccccc1CN=[N+]=[N-] | 0.755 |
| COCCOC(=O)N1C(=O)[C@@]2(c3cc(C#CCNC(N)=O)ccc31)[C@H](C(=O)Nc1nc3ccccc3s1)[C@H]1C(=O)O[C@H](c3ccccc3)[C@H](c3ccccc3)N1[C@@H]2c1ccc(OCCO)cc1 | 0.901 |
| CC(C)NC(=O)[C@@H]1c2ccccc2C(=O)N(C2Cc3ccccc3C2)[C@H]1c1ccc(CO)cc1 | 0.445 |
| CC(C)=CCCC(C)=CC(O)C1C=CC2C(=O)N(C)C(=O)C2N1Nc1ccccc1 (stereo not given) | 1.03 |
| [N-]=[N+]=NCc1ccccc1C[C@]1(C(=O)N2CCCCC2)N=C(c2ccc(OCCCO)cc2)O[C@H]1c1ccccc1N=[N+]=[N-] | 0.984 |
| CCOC(=O)C[C@H]1[C@H](OC(=O)c2ccc(C(=O)c3ccccc3)cc2)[C@@H](NC(=O)CC(C)C)c2cc(OCCCO)ccc2N1C(=O)c1ccc2ccccc2n1 | 0.989 |
